Test in all cases: DAPPL (digital affinity profiling via proximity ligation, sequencing); 10 mM Tris-HCl pH 7.5, 50 mM NaCl, 1 mM DTT, 4% glycerol, room temperature, 30 min; GST-TFs on glutathione beads, 16-mer random dsDNA library, 0.1% formaldehyde crosslink after washing; high values mean tight binding
What all share (conditions): protein: recombinant; tags: N-terminal GST; dsDNA, one strand shown

For one assay, the target named is T1, ERF (Homo sapiens, UniProt P50548 1-548).
T1 sequence: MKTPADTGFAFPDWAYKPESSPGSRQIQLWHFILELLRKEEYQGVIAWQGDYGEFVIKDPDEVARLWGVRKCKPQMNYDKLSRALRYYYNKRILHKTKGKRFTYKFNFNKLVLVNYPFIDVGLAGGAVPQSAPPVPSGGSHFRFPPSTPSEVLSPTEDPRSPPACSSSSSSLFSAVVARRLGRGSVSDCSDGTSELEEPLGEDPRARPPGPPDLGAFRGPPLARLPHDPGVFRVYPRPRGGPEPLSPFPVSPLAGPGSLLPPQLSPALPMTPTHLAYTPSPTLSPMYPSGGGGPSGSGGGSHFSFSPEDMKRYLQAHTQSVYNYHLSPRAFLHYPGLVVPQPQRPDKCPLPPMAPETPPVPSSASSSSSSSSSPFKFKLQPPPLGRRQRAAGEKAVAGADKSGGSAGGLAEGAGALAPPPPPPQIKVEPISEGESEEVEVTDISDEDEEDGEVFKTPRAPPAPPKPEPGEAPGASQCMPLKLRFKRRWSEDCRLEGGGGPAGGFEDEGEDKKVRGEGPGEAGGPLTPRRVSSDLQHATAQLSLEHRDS
Summed up:
(§1)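 Pools were built from human transcription factors expressed in yeast as GST fusions, captured on glutathione beads and DNA-barcoded, along with a tag-only sample. Incubation with 200 nmole of a 16-mer random double-stranded DNA library lasted 30 min at room temperature in Tris/NaCl/DTT/glycerol buffer, and was followed by washing, 0.1% formaldehyde crosslinking, proximity ligation, PCR amplification and Illumina NextSeq500 sequencing. Binding signal is the quotient of each hexamer's read frequency for a factor and its frequency for the tag-only sample.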

The next assay has as its target T2, ETV3L (Homo sapiens, UniProt Q6ZN32 1-361).
T2 sequence: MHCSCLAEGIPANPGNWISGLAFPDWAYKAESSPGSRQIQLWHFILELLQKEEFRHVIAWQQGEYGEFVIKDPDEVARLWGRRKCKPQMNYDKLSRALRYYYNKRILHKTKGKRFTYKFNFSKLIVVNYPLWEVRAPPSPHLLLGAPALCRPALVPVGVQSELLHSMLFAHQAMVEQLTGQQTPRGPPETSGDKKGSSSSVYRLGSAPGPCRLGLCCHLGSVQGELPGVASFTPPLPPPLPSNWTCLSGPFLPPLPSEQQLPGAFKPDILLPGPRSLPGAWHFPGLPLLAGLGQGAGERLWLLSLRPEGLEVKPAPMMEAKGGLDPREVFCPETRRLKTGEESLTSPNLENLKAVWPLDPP
Summed up: as §1

For another assay, the target named is T3, ETS2 (Homo sapiens, UniProt P15036 1-469).
T3 sequence: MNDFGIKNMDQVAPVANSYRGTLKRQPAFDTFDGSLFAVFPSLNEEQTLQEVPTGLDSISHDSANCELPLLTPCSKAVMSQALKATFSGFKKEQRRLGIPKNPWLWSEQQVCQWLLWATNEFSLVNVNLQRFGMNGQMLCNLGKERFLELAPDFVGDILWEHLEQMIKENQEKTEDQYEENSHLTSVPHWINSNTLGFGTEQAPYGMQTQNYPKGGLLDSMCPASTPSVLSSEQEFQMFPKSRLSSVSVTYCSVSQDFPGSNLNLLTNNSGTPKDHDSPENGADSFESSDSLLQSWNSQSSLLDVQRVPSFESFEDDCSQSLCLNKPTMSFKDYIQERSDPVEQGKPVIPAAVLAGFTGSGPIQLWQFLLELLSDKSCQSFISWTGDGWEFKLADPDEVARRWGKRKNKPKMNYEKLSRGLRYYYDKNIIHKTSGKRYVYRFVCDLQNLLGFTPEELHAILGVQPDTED
Summed up: as §1

For a further assay, the target named is T4, SPDEF (Homo sapiens, UniProt O95238 1-335).
T4 sequence: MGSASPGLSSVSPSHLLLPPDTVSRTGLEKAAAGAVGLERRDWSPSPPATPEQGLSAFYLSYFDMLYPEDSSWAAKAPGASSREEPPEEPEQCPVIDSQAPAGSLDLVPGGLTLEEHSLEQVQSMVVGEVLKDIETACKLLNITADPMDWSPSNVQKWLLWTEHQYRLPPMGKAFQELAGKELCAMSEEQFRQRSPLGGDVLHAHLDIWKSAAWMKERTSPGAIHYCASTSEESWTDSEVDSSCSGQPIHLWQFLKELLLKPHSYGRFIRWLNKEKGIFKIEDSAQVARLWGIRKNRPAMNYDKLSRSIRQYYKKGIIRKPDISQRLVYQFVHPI
Summed up:
as §1

The target in a further assay is T5, ETV7 (Homo sapiens, UniProt Q9Y603 1-341).
T5 sequence: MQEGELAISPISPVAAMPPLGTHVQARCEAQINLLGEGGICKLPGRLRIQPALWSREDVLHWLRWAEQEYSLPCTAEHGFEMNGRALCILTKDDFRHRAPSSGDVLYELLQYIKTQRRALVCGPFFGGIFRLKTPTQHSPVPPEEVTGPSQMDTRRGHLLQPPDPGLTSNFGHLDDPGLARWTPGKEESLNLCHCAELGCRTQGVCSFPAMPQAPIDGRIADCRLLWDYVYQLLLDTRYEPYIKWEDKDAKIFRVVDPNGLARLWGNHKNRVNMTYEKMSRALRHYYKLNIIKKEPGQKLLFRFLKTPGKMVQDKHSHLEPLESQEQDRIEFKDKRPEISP
The method in brief: as §1

For the next assay, the target named is T6, ELF5 (Homo sapiens, UniProt Q9UKW6-2 1-255).
T6 sequence: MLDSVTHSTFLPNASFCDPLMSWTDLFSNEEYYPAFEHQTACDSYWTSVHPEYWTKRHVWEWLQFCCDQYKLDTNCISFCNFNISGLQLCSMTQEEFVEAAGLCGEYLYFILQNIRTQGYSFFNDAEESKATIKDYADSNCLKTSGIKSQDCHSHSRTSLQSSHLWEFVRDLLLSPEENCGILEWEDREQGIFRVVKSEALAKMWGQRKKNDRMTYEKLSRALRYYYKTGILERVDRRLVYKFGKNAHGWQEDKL
Summed up:
as §1

For the next assay, the target named is T7, ETV3 (Homo sapiens, UniProt P41162-2 1-143).
T7 sequence: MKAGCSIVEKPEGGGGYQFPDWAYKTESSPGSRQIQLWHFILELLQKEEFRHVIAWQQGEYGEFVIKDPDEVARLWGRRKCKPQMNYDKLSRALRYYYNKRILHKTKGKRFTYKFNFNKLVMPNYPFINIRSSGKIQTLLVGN
The method in brief: as §1

For the next assay, the target named is ETV6 (Homo sapiens, UniProt P41212 1-452). Summed up:
as §1

Chain of ETV6 (P41212 whole entry): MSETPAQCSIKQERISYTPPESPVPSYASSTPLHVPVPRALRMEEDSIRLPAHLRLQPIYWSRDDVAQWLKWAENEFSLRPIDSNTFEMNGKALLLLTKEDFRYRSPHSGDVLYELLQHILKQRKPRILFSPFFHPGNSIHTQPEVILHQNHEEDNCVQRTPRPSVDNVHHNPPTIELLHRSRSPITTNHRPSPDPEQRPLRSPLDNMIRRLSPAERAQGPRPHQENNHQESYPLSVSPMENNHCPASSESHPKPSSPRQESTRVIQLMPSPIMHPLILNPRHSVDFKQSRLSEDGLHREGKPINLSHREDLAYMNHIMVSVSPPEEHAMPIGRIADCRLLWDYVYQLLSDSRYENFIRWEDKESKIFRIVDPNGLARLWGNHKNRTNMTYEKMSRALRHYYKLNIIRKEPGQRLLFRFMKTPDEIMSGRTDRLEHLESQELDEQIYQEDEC

AAGCGG: the binding signal with ERF was 1.08 fold enrichment (6-mer frequency, TF over GST control); with ETV3L, 1.17 fold enrichment (6-mer frequency, TF over GST control); with ETS2 it was 1.13 fold enrichment (6-mer frequency, TF over GST control); in the assay with SPDEF it was 1.08 fold enrichment (6-mer frequency, TF over GST control); in the assay with ETV7, 1.16 fold enrichment (6-mer frequency, TF over GST control); with ELF5, 1.13 fold enrichment (6-mer frequency, TF over GST control). In addition, the binding signal with ETV3 is 1.15 fold enrichment (6-mer frequency, TF over GST control); with ETV6, 1.23 fold enrichment (6-mer frequency, TF over GST control).
With AACGAC, the binding signal was 1.14 fold enrichment (6-mer frequency, TF over GST control) with ERF; 1.15 fold enrichment (6-mer frequency, TF over GST control) in the assay with ETV3L; 1.19 fold enrichment (6-mer frequency, TF over GST control) in the assay with ETS2; 1.16 fold enrichment (6-mer frequency, TF over GST control) with SPDEF; 1.07 fold enrichment (6-mer frequency, TF over GST control) with ETV7; 1.18 fold enrichment (6-mer frequency, TF over GST control) in the assay with ELF5. Besides, the binding signal in the assay with ETV3 was 1.11 fold enrichment (6-mer frequency, TF over GST control); with ETV6 it was 1.19 fold enrichment (6-mer frequency, TF over GST control).
In the case of TAAATC, the binding signal in the assay with ERF is 1.24 fold enrichment (6-mer frequency, TF over GST control); with ETV3L, 1.29 fold enrichment (6-mer frequency, TF over GST control); with ETS2 it was 1.33 fold enrichment (6-mer frequency, TF over GST control); with SPDEF, 1.33 fold enrichment (6-mer frequency, TF over GST control); with ETV7, 1.22 fold enrichment (6-mer frequency, TF over GST control); with ELF5, 1.15 fold enrichment (6-mer frequency, TF over GST control). Further, the binding signal with ETV3 is 1.18 fold enrichment (6-mer frequency, TF over GST control); with ETV6, 1.29 fold enrichment (6-mer frequency, TF over GST control).
As to GACTAC, the binding signal is 1.19 fold enrichment (6-mer frequency, TF over GST control) with ERF; 1.17 fold enrichment (6-mer frequency, TF over GST control) in the assay with ETV3L; 1.08 fold enrichment (6-mer frequency, TF over GST control) with ETS2; 1.1 fold enrichment (6-mer frequency, TF over GST control) with SPDEF; 1.17 fold enrichment (6-mer frequency, TF over GST control) with ETV7; 1.24 fold enrichment (6-mer frequency, TF over GST control) with ELF5. In addition, the binding signal is 1.11 fold enrichment (6-mer frequency, TF over GST control) with ETV3 and 1.11 fold enrichment (6-mer frequency, TF over GST control) in the assay with ETV6.
Take TATCTG: the binding signal with ERF is 1.2 fold enrichment (6-mer frequency, TF over GST control); with ETV3L, 1.41 fold enrichment (6-mer frequency, TF over GST control); with ETS2, 1.11 fold enrichment (6-mer frequency, TF over GST control); with SPDEF, 1.13 fold enrichment (6-mer frequency, TF over GST control); with ETV7, 1.2 fold enrichment (6-mer frequency, TF over GST control); with ELF5 it was 1.14 fold enrichment (6-mer frequency, TF over GST control). For the same sequence, the binding signal with ETV3 was 1.21 fold enrichment (6-mer frequency, TF over GST control); with ETV6 it was 1.17 fold enrichment (6-mer frequency, TF over GST control).
For ACACCC, the binding signal is 1.17 fold enrichment (6-mer frequency, TF over GST control) with ERF; 1.18 fold enrichment (6-mer frequency, TF over GST control) with ETV3L; 1.09 fold enrichment (6-mer frequency, TF over GST control) in the assay with ETS2; 1.21 fold enrichment (6-mer frequency, TF over GST control) in the assay with SPDEF; 1.09 fold enrichment (6-mer frequency, TF over GST control) in the assay with ETV7; 1.12 fold enrichment (6-mer frequency, TF over GST control) with ELF5. Also, the binding signal was 1.14 fold enrichment (6-mer frequency, TF over GST control) with ETV3 and 1.01 fold enrichment (6-mer frequency, TF over GST control) with ETV6.
Turning to TGGCAG, the binding signal is 1.11 fold enrichment (6-mer frequency, TF over GST control) with ERF; 1.12 fold enrichment (6-mer frequency, TF over GST control) with ETV3L; 1.05 fold enrichment (6-mer frequency, TF over GST control) with ETS2; 1.05 fold enrichment (6-mer frequency, TF over GST control) with SPDEF; 1.04 fold enrichment (6-mer frequency, TF over GST control) with ETV7; 1.09 fold enrichment (6-mer frequency, TF over GST control) with ELF5. The binding signal in the assay with ETV3 was 1.16 fold enrichment (6-mer frequency, TF over GST control); with ETV6, 1.09 fold enrichment (6-mer frequency, TF over GST control).
